Laboratory results reported in PubChem BioAssay.
Several values for one entry are separate records, joined by “and”; a condition that tells them apart may be missing. Equal entries are not always repeated. For part of these data: Entries with a potency or affinity are not part of this list. Activity calls are given as the source filed them.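 How the source made its calls, unless noted: active means at least 20% inhibition of 6-phosphogluconate dehydrogenase activity; inactive means the rest.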

What was measured:
[1] = target: 6-phosphogluconate dehydrogenase, decarboxylating (Homo sapiens) (UniProt P52209); assay: 6PGD enzyme inhibitors, primary screen, biochemical, human, recombinant enzyme, NADPH absorbance (AID 1159550); details: recombinant 6PGD, NADPH absorbance 341 nm; at 10 µM; stronger effect = higher value
[2] = test system: Aerobactin synthetase IucA (Klebsiella pneumoniae hvKP1); assay: Biochemical IucA enzyme inhibition primary screen of the Spectrum library (AID 1346200; call rule not given here;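 further: 100% = wells without compound and 0% = wells lacking enzyme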); details: malachite green pyrophosphate, A620, at 8 µM, stronger effect = lower value
[3] = liver-stage malaria parasite growth inhibition, primary screen, cell-based, HepG2, luciferase luminescence, HepG2 viability (AID 624349; in the data active means parasite load remaining mostly below about 12%, no sharp cut-off; inactive means mostly above about 10%;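 further: 100% = mean of DMSO negative control wells on the same plate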); details: P. berghei liver stage in HepG2, luciferase luminescence, concentration not given here; parasite load remaining: stronger effect = lower value; viability: measured here: HepG2 viability without parasites
[4] = sensitizers of A549 cells to miR-34 induction, primary screen, imaging, A549 dox-inducible miR-34, nuclei and caspase counts (AID 1347080;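 active means compounds whose cell count with miR-34 switched on is under 0.7 times the count with it off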); details: A549 miR-34 inducible, Hoechst nuclei count, 48 h
[5] = target: NAD(+) hydrolase SARM1 (Homo sapiens) (UniProt Q6SZW1); assay: SARM1 TIR NADase inhibitors, cell lysate, NAD-Glo luminescence (AID 1508614;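 active means compound whose remaining NAD level is above about 45 nM, limit read from the data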); details: SAM-TIR HEK293T lysate NADase, at 1 µM, stronger effect = higher value
[6] = target: Mitogen-activated protein kinase 7 (Homo sapiens) (UniProt Q13164); assay: ERK5 transactivation activators in reporter cells, primary screen, cell-based, HTS (AID 1508626;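 active means luciferase signal above three times the same-plate solvent-only control wells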;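 further: luciferase driven by Gal4-ERK5 fusion binding five Gal4 sites before minimal TATA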); details: HeLa Gal4-ERK5 transactivation, 18 h, at 5 µM, stronger effect = higher value
[7] = viability rescue of complex I mutant cybrids, primary screen, cell-based, galactose medium, ATP luminescence (AID 1645843;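 active means z-score of at least 1.8 in each of two replicates, scored against plate mean and spread of sample wells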;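 further: positive z means more ATP and so rescue of galactose-driven cybrid death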); details: complex I mutant cybrid cells, 72 h, stronger effect = higher value
[8] = polyglutamine-triggered caspase-3 activation inhibitors, cell-based (AID 1583); details: polyglutamine-induced caspase-3 activation, cell assay; stronger effect = higher value;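 tested at 10 µM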
[9] = suppressors of polyQ aggregation in yeast, 75Q-TubU reporter (AID 1593); details: Yeast 75Q polyglutamine aggregation reporter
[10] = rescue of polyQ-huntingtin neuronal dysfunction in worms, whole organism, C. elegans mechanosensory neurons, N-terminal huntingtin (AID 1599); details: touch response, stronger effect = higher value
[11] = inhibitors of mitochondrial cytochrome c release, biochemical, purified mitochondria (AID 1603); details: stronger effect = lower value;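 further: mouse liver mitochondria challenged with calcium chloride; signal normalized to the plate average as 100%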
[12] = inhibitors of polyQ protein aggregation (AID 1604); details: polyglutamine-induced protein aggregation inhibition assay; stronger effect = higher value; tested at 2.5 µM
[13] = enhancers of glutamate uptake in motor neurons, MN-1 cell line (AID 1612); details: MN-1 motor neuron cells, stronger effect = higher value;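 further: tested at 1 µM final; 0% = mean of DMSO vehicle wells on each plate; positive means more glutamate uptake than control and negative means less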
[14] = reducers of polyQ inclusions in PC12 cells, cell-based, NGF-treated PC12, GFPQ80 (AID 1614); details: PC12 NGF-treated GFP-polyQ80 inclusion reduction;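 further: lower means fewer inclusions and 0 means no inclusions at all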
[15] = suppressors of polyglutamine aggregation in yeast, 75Q-TubH (AID 1616); details: S. cerevisiae 75Q-TubH polyglutamine aggregation suppression; stronger effect = higher value
[16] = differential killing of epithelial or mesenchymal cells, primary screen, imaging, PC-3E GFP, TEM4-18 mCherry, co-culture (AID 1345086;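 active means compounds killing one labelled cell type while sparing the other, by normalised counts and ratio limits, not self-fluorescent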;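 on all read-outs here: cells exposed to compound for 72 h before imaging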;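 on red/green cell ratio (normalised): normalised mesenchymal count divided by normalised epithelial count so high means epithelial killing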); details: imaging cell counts, at 1 µM; for red/green cell ratio (normalised): actives lie on both sides
[17] = circadian clock period modulators, cell-based, LOPAC library, luminescence reporter (AID 2774; call rule not given here;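 further: values are relative to mean of DMSO wells on each plate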); details: circadian reporter cells, at 7 µM, actives lie on both sides
[18] = test system: Hepatitis C virus NS3 helicase; assay: HCV NS3 helicase inhibitors, primary screen, biochemical, fluorescence polarization, LOPAC1280 library (AID 687035; in the data active means inhibition above about 37%); details: Purified HCV NS3 helicase, Cy5-dT15 ssDNA binding fluorescence polarization; stronger effect = higher value; concentration not given here
[19] = survival rescue of mitochondrial mutant cells in low glucose, primary screen, MELAS cybrids, Rieske KO mouse fibroblasts, CellTiter-Glo (AID 1508586;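 active means mean z-score across replicates of 1.96 or higher in either the MELAS or the Rieske mutant cell line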;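 further: z relative to plate mean and SD of compound and empty wells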)
[20] = measured here: relative caspase fold change +Dox/-Dox
[21] = measured here: total cells with miR-34 induction, stronger effect = lower value
[22] = measured here: total cells without miR-34 induction
[23] = measured here: epithelial PC-3E GFP cell survival
[24] = measured here: mesenchymal TEM4-18 mCherry cell survival

Sequence of Mitogen-activated protein kinase 7 (Homo sapiens) (Q13164 whole entry, looked up, the tested form may be a part): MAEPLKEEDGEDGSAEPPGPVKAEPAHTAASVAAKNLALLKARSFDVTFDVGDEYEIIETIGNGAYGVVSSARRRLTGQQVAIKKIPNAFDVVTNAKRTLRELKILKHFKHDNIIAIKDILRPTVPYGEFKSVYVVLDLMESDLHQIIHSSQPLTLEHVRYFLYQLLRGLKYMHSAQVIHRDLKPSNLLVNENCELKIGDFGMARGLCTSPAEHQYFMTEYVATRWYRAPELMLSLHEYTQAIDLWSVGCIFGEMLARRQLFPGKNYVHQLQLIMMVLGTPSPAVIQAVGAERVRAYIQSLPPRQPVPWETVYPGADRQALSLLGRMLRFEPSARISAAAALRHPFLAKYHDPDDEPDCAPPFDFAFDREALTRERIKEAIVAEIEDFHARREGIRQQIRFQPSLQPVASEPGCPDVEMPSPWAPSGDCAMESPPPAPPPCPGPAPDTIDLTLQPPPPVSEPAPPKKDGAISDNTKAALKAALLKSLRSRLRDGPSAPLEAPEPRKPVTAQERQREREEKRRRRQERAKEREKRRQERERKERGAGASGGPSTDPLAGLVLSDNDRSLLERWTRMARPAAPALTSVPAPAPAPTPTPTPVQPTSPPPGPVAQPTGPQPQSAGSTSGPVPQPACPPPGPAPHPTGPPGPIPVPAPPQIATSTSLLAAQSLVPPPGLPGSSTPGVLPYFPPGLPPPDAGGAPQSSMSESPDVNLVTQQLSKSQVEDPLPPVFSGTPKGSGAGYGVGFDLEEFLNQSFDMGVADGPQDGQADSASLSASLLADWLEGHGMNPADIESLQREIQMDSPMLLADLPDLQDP
Sequence of 6-phosphogluconate dehydrogenase, decarboxylating (Homo sapiens) (P52209 whole entry, looked up): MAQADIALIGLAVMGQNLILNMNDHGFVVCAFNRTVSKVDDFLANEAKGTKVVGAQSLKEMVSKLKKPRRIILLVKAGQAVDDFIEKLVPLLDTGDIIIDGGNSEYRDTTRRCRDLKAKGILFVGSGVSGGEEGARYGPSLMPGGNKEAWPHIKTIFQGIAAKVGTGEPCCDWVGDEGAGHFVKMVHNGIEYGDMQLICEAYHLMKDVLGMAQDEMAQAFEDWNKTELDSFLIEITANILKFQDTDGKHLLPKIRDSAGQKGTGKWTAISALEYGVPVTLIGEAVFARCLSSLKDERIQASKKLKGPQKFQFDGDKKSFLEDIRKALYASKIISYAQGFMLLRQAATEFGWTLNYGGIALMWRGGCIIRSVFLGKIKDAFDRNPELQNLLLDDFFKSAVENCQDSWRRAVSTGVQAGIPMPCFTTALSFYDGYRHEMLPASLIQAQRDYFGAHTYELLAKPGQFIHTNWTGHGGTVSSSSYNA
Sequence of NAD(+) hydrolase SARM1 (Homo sapiens) (Q6SZW1 whole entry, looked up, the tested form may be a part): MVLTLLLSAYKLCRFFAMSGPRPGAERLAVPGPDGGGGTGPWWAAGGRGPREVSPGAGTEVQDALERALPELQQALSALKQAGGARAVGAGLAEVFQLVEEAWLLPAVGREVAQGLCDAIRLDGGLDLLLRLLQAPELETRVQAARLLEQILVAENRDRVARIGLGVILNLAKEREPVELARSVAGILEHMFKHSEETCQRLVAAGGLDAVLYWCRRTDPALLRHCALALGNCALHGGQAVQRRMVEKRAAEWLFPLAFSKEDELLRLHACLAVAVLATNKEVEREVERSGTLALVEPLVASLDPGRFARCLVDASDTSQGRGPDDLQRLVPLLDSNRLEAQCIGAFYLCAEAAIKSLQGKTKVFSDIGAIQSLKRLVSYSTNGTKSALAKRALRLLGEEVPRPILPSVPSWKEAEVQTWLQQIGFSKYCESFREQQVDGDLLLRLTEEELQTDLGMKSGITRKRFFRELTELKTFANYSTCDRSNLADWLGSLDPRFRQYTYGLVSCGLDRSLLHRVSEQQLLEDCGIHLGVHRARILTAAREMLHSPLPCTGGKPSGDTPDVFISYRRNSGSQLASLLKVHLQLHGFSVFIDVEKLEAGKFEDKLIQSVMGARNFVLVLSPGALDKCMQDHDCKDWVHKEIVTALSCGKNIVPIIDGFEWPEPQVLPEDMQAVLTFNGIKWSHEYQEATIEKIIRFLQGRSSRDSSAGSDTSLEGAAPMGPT

C=C1C2CC[C@@]3(C)[C@H](c4ccoc4)OC(=O)C[C@]13O[C@H]1CC(=O)C(C)(C)[C@H](C(OC(C)=O)C(=O)OC)[C@@]21C (stereo partly specified)
inhibition [1]: 6.78% (inactive)
activity remaining [2]: 88.1% (inactive)

O=c1cccc2n1CC1CNC[C@H]2C1
parasite load remaining [3]: 134% (inactive)
viability [3]: 104%
inhibition [1]: -36.3% (inactive)
fold change ([4]; stronger effect = lower value, cell number ratio, induced over uninduced): 0.809 (inactive) and 0.946 (inactive)
fold change [4, 20]: 1.71 and 1.27
cell count [4, 21]: 8130 and 8990
cell count [4, 22]: 10000 and 9510
remaining NAD [5]: 10 nM (inactive)
luciferase signal [6]: 60 AU (inactive)
z-score [7]: 1.16 (inactive)

C[C@@H]([C@H](O)c1ccccc1)N(C)C
inhibition [8]: -9.65%
score [9]: 1.49
rescue above control [10]: -3.5
cytochrome c release ratio [11]: 0.95
inhibition of aggregation [12]: 81%
glutamate uptake change [13]: 13.8%
inclusion score [14]: 2
aggregation suppression score [15]: 1.19
inhibition [1]: 4.3% (inactive)
red/green cell ratio (normalised) [16]: 0.91 (inactive)
normalised cell number [16, 23]: 1.19
normalised cell number [16, 24]: 1.09
fold change ([4]; stronger effect = lower value): 0.94 (inactive)
fold change [4, 20]: 0.912
cell count [4, 21]: 8870
cell count [4, 22]: 9440
remaining NAD [5]: 10 nM (inactive)
luciferase signal [6]: 108 AU (inactive)

COc1cccc2c1cc([N+](=O)[O-])c1c(C(=O)O)cc3c(c12)OCO3
inhibition [1]: -5.9% (inactive)
activity remaining [2]: 103% (inactive)
fold change ([4]; stronger effect = lower value): 1.04 (inactive)
fold change [4, 20]: 1.14
cell count [4, 21]: 4170
cell count [4, 22]: 4020
luciferase signal [6]: 36 AU (inactive)

CNc1ccc(C(=O)CC(O)CCC(C)C2OC(=O)CC(O)CC(=O)CC(O)CC(O)CC(O)CC(O)CC3(O)CC(O)C(C(=O)OC)C(CC(O[C@@H]4O[C@H](C)[C@@H](O)[C@H](N)[C@@H]4O)/C=C/C=C/C=C/C=C/C=C/C=C/C=C/C2C)O3)cc1 (stereo partly specified)
parasite load remaining [3]: 132% (inactive) and 33.6% (inactive)
viability [3]: 90% and 101%
inhibition [1]: 2.08% (inactive)
red/green cell ratio (normalised) [16]: 1.39 (inactive)
normalised cell number [16, 23]: 0.82
normalised cell number [16, 24]: 1.14
fold change ([4]; stronger effect = lower value): 0.878 (inactive)
fold change [4, 20]: 3.37
cell count [4, 21]: 11000
cell count [4, 22]: 12500
remaining NAD [5]: 10 nM (inactive)

Oc1c(Cl)c(Cl)c(Cl)c(Cl)c1Cl
inhibition [1]: 4.09% (inactive)
red/green cell ratio (normalised) [16]: 0.88 (inactive)
normalised cell number [16, 23]: 1.25
normalised cell number [16, 24]: 1.1
luciferase signal [6]: 480 AU (active)

COC1=CC23CCCN2CCc2cc4c(cc2C3C1O)OCO4 (stereo unspecified)
inhibition [1]: -9.46% (inactive)
activity remaining [2]: 108% (inactive)

CCOP(=S)(OCC)SCn1c(=O)oc2cc(Cl)ccc21
inhibition [1]: -13.8% (inactive)
activity remaining [2]: 96.1% (inactive)

O=C1CCCN1CC#CCN1CCCC1
inhibition [8]: 17.7%
score [9]: 1.21
rescue above control [10]: 3.59
cytochrome c release ratio [11]: 0.97
inhibition of aggregation [12]: 79.6%
glutamate uptake change [13]: 5.01%
inclusion score [14]: 1
aggregation suppression score [15]: 1.3
period change [17]: 0.015 h (inactive)
parasite load remaining [3]: 75.3% (inactive) and 41.2% (inactive)
viability [3]: 88.4% and 99%
inhibition [18]: -4% (inactive)
inhibition [1]: -3.4% (inactive)
activity remaining [2]: 119% (inactive)
fold change ([4]; stronger effect = lower value): 1.1 (inactive) and 0.966 (inactive) and 0.92 (inactive)
fold change [4, 20]: 0.937 and 0.652 and 1.46
cell count [4, 21]: 11000 and 8640 and 10100
cell count [4, 22]: 10100 and 8940 and 11000
z-score ([19]; MELAS cybrid survival, CellTiter-Glo 48 h, stronger effect = higher value): -0.379 (inactive)
z-score ([19]; Rieske KO mouse fibroblast survival, CellTiter-Glo 72 h): -0.277
luciferase signal [6]: 44 AU (inactive)
z-score [7]: 0.355 (inactive) and 1.75 (inactive) and 0.67 (inactive)

O=C1CCO1
inhibition [8]: 12.7%
score [9]: 1.2
rescue above control [10]: 11.7
cytochrome c release ratio [11]: 1.11
inhibition of aggregation [12]: 22.4%
glutamate uptake change [13]: 5.98%
inclusion score [14]: 2
aggregation suppression score [15]: 1.23
parasite load remaining [3]: 165% (inactive) and 39.1% (inactive)
viability [3]: 91.2% and 89.3%
inhibition [1]: -4.86% (inactive)
red/green cell ratio (normalised) [16]: 1.22 (inactive)
normalised cell number [16, 23]: 0.9
normalised cell number [16, 24]: 1.09
fold change ([4]; stronger effect = lower value): 0.872 (inactive)
fold change [4, 20]: 2.98
cell count [4, 21]: 11800
cell count [4, 22]: 13500
remaining NAD [5]: 10 nM (inactive)
luciferase signal [6]: 100 AU (inactive)

CCCCOC(=O)c1ccccc1C(=O)OCCCC
parasite load remaining [3]: 68.9% (inactive)
viability [3]: 91.7%
inhibition [1]: 4.37% (inactive)
red/green cell ratio (normalised) [16]: 1.22 (inactive)
normalised cell number [16, 23]: 0.78
normalised cell number [16, 24]: 0.95
fold change ([4]; stronger effect = lower value): 0.891 (inactive)
fold change [4, 20]: 1.43
cell count [4, 21]: 10600
cell count [4, 22]: 11900
remaining NAD [5]: 10 nM (inactive)
luciferase signal [6]: 76 AU (inactive)
